The text below walks through data of PubChem BioAssay AID1578 (Sanford-Burnham Center for Chemical Genomics, 2009).

About 3,000 (1%) of roughly 290,000 compounds were called active. The sample as a whole holds a higher share of actives than the screen did. Unmarked numbers belong to inactive results. Rule as the data show it: active = inhibition mostly above about 36% (no sharp cut-off); inactive = mostly below about 34%.

A short description of this test: inhibition of NOD1-driven NF-kB reporter – cell-based, luminescence, uHTS, primary screen (AID 1578).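 Also: HEK-293T reporter cells stimulated with the NOD1 agonist gamma-tri-DAP.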 To be noted: NOD1-driven NF-kB luciferase reporter cells, at 4 µM, stronger effect = higher value. For orientation: A reporter such as luciferase makes a cellular process visible.
Consider `COc1ccc(CN2CCN(Cc3c[nH]c4ccccc34)CC2CCO)cc1C` (configuration not stated), for which the inhibition is -1.8%.
Consider `CC(NC(=O)c1ccccc1Cl)C1CC2CCC1C2` (configuration not stated), for which the inhibition is -16.6%.
Turning to `O=C(CCC(=O)Nc1nnc(C2CCCCC2)s1)NCc1ccc(F)cc1`, the inhibition was -10.8%.
For `CC1CCc2nc(NC(=O)c3ccco3)sc2C1` (configuration not stated), the inhibition is 42.5% (active).
As for `Cc1ccccc1S(=O)(=O)Cc1ccc(C(=O)NCCCN2CCN(C)CC2)o1`, the inhibition was -8.5%.
For `CN1/C(=C\C(=O)C[n+]2cccc(C(N)=O)c2)C(C)(C)c2ccccc21`, the inhibition is 7.7%.
As to `Cc1ccccc1NC(=O)COC(=O)c1cccnc1`, the inhibition is -22.1%.
On to `Cc1ccc(CS(=O)(=O)CCC(=O)NCCN2CCCC2)cc1`, for which the inhibition was -7.3%.
For the compound `OCCNc1ncnc2ccc(Br)cc12`, the inhibition is 46.1%.
For the compound `Cc1ccc(F)cc1CNC(=O)c1cc(COc2ccc3ncccc3c2)on1`, the inhibition was 59.8% (active).
As for `C=CCn1c(COc2ccccc2)nnc1SC(C)C(=O)N/N=C/c1cc(Cl)ccc1O` (configuration not stated), the inhibition was 2%.
The result for `C=CCc1cc(Cl)ccc1OCCOCCNCCOC` reads -24.9%; that for `Fc1ccccc1/C=N/NC(=S)Nc1ccc(Cl)cc1Cl`, -13.3%.
Next, `O=C(O)CCc1cc(I)c(Oc2ccc(O)c(I)c2)c(I)c1`: 51.7% (active); `C/C(=N\NC(=O)c1c(C)nc2ccccn12)c1cccc([N+](=O)[O-])c1`: -11.1%; `Cc1cc2ccccn2c1C(=O)c1ccc(C#N)cc1`: 2%.
In the case of `Nc1ccccc1Nc1ccccc1`, the inhibition is 48.8%.
Next, `CCN=c1scc(-c2ccc3c(c2)NC(=O)CO3)n1N=C1CCCC1`: 51.7%.
For the compound `COc1ccc(CCNC(=O)C/C(C)=N/NC(=O)c2ccc(N)cc2)cc1OC`, the inhibition was -10.1%.
For `CCOc1cc2c3c(c1)C(C)CC(C)(C)N3C(=O)C2=O` (configuration not stated), the inhibition was -0.3%.
In the case of `O=C(/C=C/c1ccccc1)NCCc1ccc2c(c1)OCCO2`, the inhibition is -27.8%.
In the case of `c1ccc2c(c1)CCN(c1ncnc3nc[nH]c13)C2`, the inhibition was -40.8%.
The result for `CC(C)Cc1ccc(C(C)C(=N)N)cc1` (configuration not stated) reads 43% (active).
Consider `CNC(=S)Nc1cccc(S(=O)(=O)NC2=NCCC2)c1`, for which the inhibition is -13.1%.
The result for `COc1ccc2cc(/C=C3\SC(=S)NC3=O)c(N3CCOCC3)nc2c1` reads 71.4% (active); that for `Nc1nonc1C(=O)N/N=C/c1ccc(-c2cccc([N+](=O)[O-])c2)o1`, 5.4%; that for `CCCCNC(=O)C1CCN(C(=O)C2CCN(S(=O)(=O)c3ccc(C)cc3)CC2)CC1`, -21.1%.
For the compound `N#CC(c1nc2ccccc2nc1N1CCCCC1)S(=O)(=O)c1ccc(Cl)cc1` (configuration not stated), the inhibition was 88.1% (active).
In the case of `O=C(O)c1ccc2c(=O)n3c(nc2c1)/C(=C/c1ccccc1Br)CC3`, the inhibition is -85.4%.
Next, `O=S(=O)(Nc1nc2ccccc2nc1Nc1cccc(S(=O)(=O)N2CCCCC2)c1)c1ccccc1`: 98.4% (active); `CCOc1ccc(CN(C)C(=O)c2ccc3ccccc3n2)cc1`: -22.9%; `Cc1ccc(C)c(NC(=O)CSc2nnc([C@@H]3CCCN3C(=O)OC(C)(C)C)o2)c1`: 9.1%.
With `COc1ccc(/C=N/NC(=O)CSc2ccccc2)cc1OC`, the inhibition is -7.9%.
On to `CCOC(=O)/C(=C\c1cccnc1)C(=O)c1cc(C(C)=O)c(Nc2ccccc2)s1`, for which the inhibition was 102% (active).
With `Cn1c(/C=C/c2ccccc2)nc2ccccc21`, the inhibition was 48.9% (active).
For the compound `S=c1nc(NCCc2ccccc2Cl)c2ccccc2[nH]1`, the inhibition is -4%.
With `COCc1cc(C)nc(SCc2ccc([N+](=O)[O-])cc2)c1C#N`, the inhibition was 9.9%.
Next, `O=C(CC1C(=O)NCCN1Cc1cccc(F)c1)NC1CCC1` (configuration not stated): -28.3%; `COc1ccc(S(=O)(=O)NCc2ccncc2)cc1OC`: 24.7%; `CC(=O)c1c(O)c2ccccc2n(C(C)C)c1=O`: 12%.
In the case of `O=C1N(c2ccccc2)C[C@@H]2C[C@@H](c3cccc4c3OCO4)N3CCC[C@@]123`, the inhibition is -27.6%.
Regarding `CC(C)C(=O)NC(NC1CCS(=O)(=O)C1)C(Cl)(Cl)Cl` (configuration not stated), the inhibition is -26.8%.
`COC(=O)CSC1=C(C#N)C(=O)NC(c2ccccc2)S1` (configuration not stated): the inhibition is 38.8%.
For the compound `CC(=O)Nc1ncnc2c1c(-c1ccc(Cl)cc1)nn2C(C)(C)C`, the inhibition is 39.6%.
For the compound `COC(=O)C(Cc1ccccc1)NC(=O)CC(C)CC(=O)Nc1ccc(C)cc1` (configuration not stated), the inhibition was -13.8%.
Take `Cc1ccc(NC(=O)CSc2nnc(/N=C/N(C)C)s2)cc1`: the inhibition is -37.6%.
Take `CCOC(=O)/C=C/C(=O)Nc1ccc(Oc2ccccc2)cc1`: the inhibition was 6.8%.
Take `O=C(Nc1ccc(S(=O)(=O)N2CCCCCC2)cc1)c1ccc(Br)o1`: the inhibition is 26.1%.
With `CCCC(=O)Nc1nc2nc(C)cc(=O)n2[nH]1`, the inhibition was -2.3%.
Turning to `Cc1ccc2c(c1)C1CN(C)CCC1N2C(=S)NC(=O)c1ccc(Br)cc1` (configuration not stated), the inhibition is 61.2% (active).
The result for `O=C(OCCC1Oc2cccnc2NC1=O)c1ccc(Cl)cc1` (configuration not stated) reads -29.2%; that for `COc1ccc(Cl)cc1NC(=S)NCCc1c[nH]c2ccccc12`, -12.7%; that for `Cc1ccc(NC(=O)CCC(=O)OCC(=O)c2ccc(Oc3ccc([N+](=O)[O-])cc3)cc2)cc1C`, -7%.
For `c1ccc2c(c1)OCC(CNc1ncnc3sccc13)O2` (configuration not stated), the inhibition is 57.1%.
`O=C(CCCn1c(=O)[nH]c2ccccc2c1=O)Nc1ccc(F)cc1`: the inhibition was -2.3%.
As to `Cc1ccc(S(=O)(=O)c2nc(S(C)(=O)=O)sc2N2CCCC2)cc1`, the inhibition was -19.8%.
The result for `COc1cc(/C=C2/C(=O)NN(c3ccccc3)C2=O)cc(Br)c1O` reads 15.4%.
Take `c1ccc(CCNc2ncnc3nc[nH]c23)cc1`: the inhibition is 16.7%.
For `CCOC(CNc1cc(C)nc2c(-c3ccccc3OC)c(C)nn12)OCC`, the inhibition was -6.1%.
Next, `O=C(N/N=C/c1cn(-c2cccs2)nc1-c1ccccc1)c1ccccc1Br`: -30.5%.
The result for `CN(CC(=O)Nc1ccc(Cl)c(C(F)(F)F)c1)C(=O)CC1Sc2ccccc2NC1=O` (configuration not stated) reads -18.8%; that for `COc1ccc(NC(=O)CCN2C(=O)c3cccc([N+](=O)[O-])c3C2=O)cc1`, -11.3%.
The result for `CCOC1(OCC)N=C(N)C2(C#N)C(c3ccc(NC(C)=O)cc3)C12C#N` (configuration not stated) reads -12.4%; that for `CCOc1ccc(CCNC(=O)c2cc3sccc3n2C)cc1OCC`, 26.3%.
With `CC(C)(C)c1ccc(C(=O)Nc2ccc(Oc3cccnc3)nc2)cc1`, the inhibition was 29%.
For `CC(=O)Nc1ccc(S(=O)(=O)NCc2nc(-c3ccccc3)no2)cc1`, the inhibition was -7.6%.
The result for `CC1(c2ccccc2)CC(C)(C)N(C(=O)c2cc([N+](=O)[O-])cc([N+](=O)[O-])c2)c2ccccc21` (configuration not stated) reads -2.3%; that for `Cc1cc(Cl)c(S(=O)(=O)N2CCCC2)cc1OCC(=O)NC1CCCCC1`, 28.5%; that for `CCOc1ccc2nc(SCC(=O)c3ccccc3)sc2c1`, -38.9%.
On to `Cc1cc(C)c(S(=O)(=O)Nc2ccncc2)cc1C`, for which the inhibition was -25.9%.
For the compound `CN(CCCN1CCOCC1)C(=O)c1cc(COc2cccc(C(F)(F)F)c2)on1`, the inhibition was -8.6%.
For the compound `COc1ccc(CNC(=O)/C=C/c2ccc(OCCCF)cc2)cc1`, the inhibition was -6.2%.
Regarding `O=c1[nH]c2ccc(NC(=S)NC3CCCCC3)cc2[nH]1`, the inhibition was 0.4%.
Next, `Brc1ccc(CNCC2CCCO2)cc1` (configuration not stated): 64.4% (active); `O=C(C1CCC(=O)N(C2CCCC2)C1)N1CCN(c2ccccc2Cl)CC1` (configuration not stated): -2.7%.
For the compound `CC(C)=CCN1CCN(C/C(Cl)=C/c2ccccc2)CC1CCO` (configuration not stated), the inhibition is 1.6%.
Next, `CCCc1cc(=O)n2[nH]c(NC(=O)c3ccco3)nc2n1`: 1.1%; `Cc1cc(/C=C2\Sc3ccccc3N2C)cc(C)[n+]1CC1CCCO1` (configuration not stated): 56.7% (active); `FCCCOc1ccc(-c2ccnc(-c3ccccc3)n2)cc1`: -45.6%.
Regarding `COc1ccc(N(C(=O)c2ccco2)C(C(=O)NC2CCCC2)c2cccs2)c(OC)c1` (configuration not stated), the inhibition was -2.6%.
For the compound `O=C(N/N=C/c1ccc([N+](=O)[O-])o1)c1cc2c(ccc3ccccc32)o1`, the inhibition was 41.1%.
Take `Cc1cc(=O)oc(C)c1C(=O)OCC(=O)c1ccc(Cl)cc1`: the inhibition was 79.2% (active).
As to `COC(=O)COc1ccc2c(-c3ccc(OC)cc3)cc(=O)oc2c1`, the inhibition is 1.6%.
On to `CNC(=O)c1c(NC(=O)c2cccc(N3C(=O)CCC3=O)c2)sc2c1CCC2`, for which the inhibition was 5.2%.
As for `CN1C(=O)c2cccc(NC(=O)Cc3ccccc3)c2C1=O`, the inhibition is 5.1%.
The result for `Cc1cc(-c2ccc(C(C)C)c(S(=O)(=O)N3CCN(c4ccccc4)CC3)c2)on1` reads 0%; that for `Cc1csc(=O)n1CC(=O)OCC(=O)Nc1cc(Cl)ccc1[N+](=O)[O-]`, -34.9%; that for `Cc1nc2cc(NC(=O)Nc3ccccc3Cl)ccc2n1C`, 53% (active).
As for `Clc1ccc(NNc2ccnc3cc(Cl)ccc23)cc1`, the inhibition is -35.6%.
As for `CCOC(=O)CC1C(=O)NCCN1c1nc2ccc(C)cn2c(=O)c1/C=C1\SC(=S)N(C(C)CC)C1=O` (configuration not stated), the inhibition is 20.6%.
Next, `CC(C)N(c1ccccc1)c1ccc(NC(=S)NCCN(C)C)cc1`: -23.3%; `C/C(=N\NC(=O)c1ccncc1)c1ccc(NC(=O)c2ccc(Cl)cc2)cc1`: 7%; `NC(=O)c1cccc(NC(=O)Nc2ccc(Cl)cc2)c1`: 9.4%.
`COCCNC(=O)Cn1ccc2cc(S(=O)(=O)N3CCCCCC3)ccc21`: the inhibition was -9.2%.
In the case of `Cc1ccc(-n2[nH]c(C)c(/C=N/NC(=O)c3ccc([N+](=O)[O-])cc3)c2=O)c(C)c1`, the inhibition was -20.9%.
As to `O=C(NNc1nc2c(F)cc(F)cc2s1)c1ccccc1`, the inhibition is -5.8%.
Next, `Cc1cc(=O)[nH]c(SCC(=O)Nc2ccc(Br)cc2)c1C#N`: 67.2% (active).

What is called inhibition is the relative decrease from the control value, in per cent.
